Reference: PubChem BioAssay
Active and inactive are the calls of the source.

Columns and labels:
[1] = binders of probe aFSTL3 on microarray, primary screen, stem cell growth factor project, biochemical, small-molecule microarray, fluorescence 635/667 (AID 1064); details: higher = more signal;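 further: measures binding of the biotinylated anti-FSTL3 antibody to printed compounds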
[2] = binders from COS7 lysate, DM2A8 probe, primary screen, torsin A project, cell lysate, small-molecule microarray, fluorescence 635/667 (AID 1065); details: higher = more signal, COS7 lysate expressing mutant human TOR1A
[3] = binders of probe aFGF2 on microarray, primary screen, stem cell growth factor project, biochemical, small-molecule microarray, fluorescence 635/667 (AID 1067); details: higher = more signal;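 further: measures binding of biotinylated aFGF2 protein to printed compounds on slides; z-score merges feature fluorescence and signal-to-noise across triplicate slides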
[4] = binders of probe aFGF10 on microarray, primary screen, stem cell growth factor project, biochemical, small-molecule microarray, fluorescence 635/667 (AID 1071); details: higher = more signal;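 further: score merges 667 nm spot intensity and signal to noise from triplicate slides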
[5] = molecular target: Neurogenic locus notch homolog protein 2 (Homo sapiens) (UniProt Q04721); test: Notch2 binders on small-molecule microarrays, primary screen, biochemical, small-molecule microarray, 635 nm fluorescence, stem cell growth factors (AID 1073); details: Notch2 binding, higher = more signal
[6] = molecular target: Pro-neuregulin-1, membrane-bound isoform (Homo sapiens) (UniProt Q02297); test: NRG1 binders on small-molecule microarrays, primary screen, psychiatric disease protein project, biochemical, small-molecule microarray, fluorescence 635/667 (AID 1075); details: NRG1 binding, 635 nm fluorescence, higher = more signal;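 further: score combines 667 nm spot fluorescence with signal to noise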
Sequence of Pro-neuregulin-1, membrane-bound isoform (Homo sapiens) (Q02297 whole entry, looked up, the tested form may be a part, canonical isoform): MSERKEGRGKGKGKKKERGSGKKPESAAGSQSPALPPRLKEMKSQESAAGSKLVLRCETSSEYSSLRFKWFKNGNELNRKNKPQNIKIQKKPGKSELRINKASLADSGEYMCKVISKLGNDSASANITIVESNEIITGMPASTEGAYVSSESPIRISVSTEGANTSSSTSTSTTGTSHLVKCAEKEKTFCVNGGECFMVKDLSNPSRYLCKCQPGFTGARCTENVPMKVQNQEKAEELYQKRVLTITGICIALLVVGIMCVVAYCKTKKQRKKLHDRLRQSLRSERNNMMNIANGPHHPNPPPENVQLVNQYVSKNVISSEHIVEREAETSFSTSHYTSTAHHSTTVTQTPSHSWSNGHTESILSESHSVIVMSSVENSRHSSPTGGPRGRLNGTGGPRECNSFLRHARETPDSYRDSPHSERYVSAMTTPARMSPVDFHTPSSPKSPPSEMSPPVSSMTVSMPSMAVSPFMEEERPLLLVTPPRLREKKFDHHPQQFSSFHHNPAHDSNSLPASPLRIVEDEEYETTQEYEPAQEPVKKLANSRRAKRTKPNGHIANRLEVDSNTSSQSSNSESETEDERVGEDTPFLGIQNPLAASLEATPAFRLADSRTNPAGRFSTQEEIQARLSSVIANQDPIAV

[7] = system: Neuregulin-1 EGF-like domain; test: binders of neuregulin-1 EGF-like domain, primary screen, biochemical, small-molecule microarray, 635 nm fluorescence (AID 1081); details: small-molecule microarray binding, higher = more signal;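 further: binding of the protein to compounds printed on small-molecule microarray slides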
[8] = FRG1 promoter luciferase signal modulators, primary screen, FRG1 inhibition for FSHD, cell-based, C2C12 myotubes, firefly/Renilla luciferase, luminescence (AID 1084); details: higher = more signal, called active from +8 up or from −8 down
[9] = binders of probe aFST on microarray, primary screen, stem cell growth factor project, biochemical, small-molecule microarray, fluorescence 635/667 (AID 1086); details: higher = more signal;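 further: score merges 667 nm fluorescence with signal-to-noise of each printed compound spot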
[10] = binders of probe aHhip on microarray, primary screen, stem cell growth factor project, biochemical, small-molecule microarray, fluorescence 635/667 (AID 1087); details: higher = more signal;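 further: score merges spot fluorescence at 667nm with spot signal to noise ratio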
[11] = system: PRMT1 (protein arginine N-methyltransferase 1); test: PRMT1 binders on small-molecule microarrays, primary screen, biochemical, small-molecule microarray, 635 nm fluorescence (AID 1088); details: small-molecule microarray binding, higher = more signal;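 further: binding of Prmt1 protein to compounds spotted on small-molecule microarray slides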
[12] = yeast growth modulation, basal conditions, primary screen, YJM789 clinical isolate, OD600, 24 h (AID 1089);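 further: growth of clinical yeast isolate S. cerevisiae YJM 789 seeded 1000 cells per well; test concentration not given here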; details: S. cerevisiae YJM789 growth, higher = more signal, called active from +8 up or from −8 down
[13] = fission yeast growth modulation, primary screen, strain 972, OD600, 24 h, no modulator (AID 1090);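 further: basal condition with compound alone and no growth modifier present; test concentration not given here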; details: S. pombe 972 growth, higher = more signal, called active from +8 up or from −8 down
[14] = S. cerevisiae growth modulation with rapamycin, primary screen, strain BY4716, OD600, 96 h (AID 1091); details: higher = more signal, called active from +8 up or from −8 down; further: test concentration not given here
[15] = molecular target: Torsin-1A-interacting protein 2 (Homo sapiens) (UniProt Q8NFQ8); test: LULL1 binders on small-molecule microarray, primary screen, cell lysate, human LULL1 lysate, 635/667 nm fluorescence (AID 1092); details: hLULL1 lysate binding, 635 nm fluorescence, higher = more signal;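 further: probe is lysate of COS7 cells overexpressing human LULL1; score merges per-feature 667 nm fluorescence with signal-to-noise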
Sequence of Torsin-1A-interacting protein 2 (Homo sapiens) (Q8NFQ8 whole entry, looked up): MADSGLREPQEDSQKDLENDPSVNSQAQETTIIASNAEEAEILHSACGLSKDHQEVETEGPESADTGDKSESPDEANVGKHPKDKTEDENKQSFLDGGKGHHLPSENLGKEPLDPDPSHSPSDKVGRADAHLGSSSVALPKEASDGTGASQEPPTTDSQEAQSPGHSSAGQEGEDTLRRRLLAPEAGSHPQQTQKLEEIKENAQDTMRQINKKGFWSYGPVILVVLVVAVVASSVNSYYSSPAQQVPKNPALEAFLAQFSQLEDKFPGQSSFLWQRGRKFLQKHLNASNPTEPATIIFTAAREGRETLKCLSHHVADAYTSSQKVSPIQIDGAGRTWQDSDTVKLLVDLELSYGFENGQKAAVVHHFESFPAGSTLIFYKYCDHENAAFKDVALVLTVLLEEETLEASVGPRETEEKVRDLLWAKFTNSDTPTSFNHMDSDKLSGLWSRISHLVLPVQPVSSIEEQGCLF

[16] = E. coli growth modulation, two-sided OD650, primary screen, E. coli filamentation project, strain DRC41, 24 h (AID 1093); details: OD650, 24 h, higher = more signal, called active from +8 up or from −8 down;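 further: MC1000 strain lacking acrAB efflux and sulA so SOS filamentation is blocked; test concentration not given here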
[17] = small-molecule microarray binders of probe aLefty2, primary screen, biochemical, biotinylated probe, 635/667 nm fluorescence (AID 1094); details: higher = more signal;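 further: score merges spot fluorescence near 667 nm with spot signal-to-noise ratio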
[18] = system: Noggin (protein binding on small-molecule microarray); test: Noggin binders on small-molecule microarray, primary screen, biochemical, 635/667 nm fluorescence (AID 1095); details: 635 nm fluorescence, higher = more signal;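 further: score merges 667 nm feature fluorescence with signal to noise over triplicate slides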
[19] = molecular target: Neurogenic locus notch homolog protein 3 (Homo sapiens) (UniProt Q9UM47); test: NOTCH3 binders on small-molecule microarray, primary screen, biochemical, 635/667 nm fluorescence (AID 1096); details: NOTCH3 binding, 635 nm fluorescence, higher = more signal
Sequence of Neurogenic locus notch homolog protein 3 (Homo sapiens) (Q9UM47 whole entry, looked up): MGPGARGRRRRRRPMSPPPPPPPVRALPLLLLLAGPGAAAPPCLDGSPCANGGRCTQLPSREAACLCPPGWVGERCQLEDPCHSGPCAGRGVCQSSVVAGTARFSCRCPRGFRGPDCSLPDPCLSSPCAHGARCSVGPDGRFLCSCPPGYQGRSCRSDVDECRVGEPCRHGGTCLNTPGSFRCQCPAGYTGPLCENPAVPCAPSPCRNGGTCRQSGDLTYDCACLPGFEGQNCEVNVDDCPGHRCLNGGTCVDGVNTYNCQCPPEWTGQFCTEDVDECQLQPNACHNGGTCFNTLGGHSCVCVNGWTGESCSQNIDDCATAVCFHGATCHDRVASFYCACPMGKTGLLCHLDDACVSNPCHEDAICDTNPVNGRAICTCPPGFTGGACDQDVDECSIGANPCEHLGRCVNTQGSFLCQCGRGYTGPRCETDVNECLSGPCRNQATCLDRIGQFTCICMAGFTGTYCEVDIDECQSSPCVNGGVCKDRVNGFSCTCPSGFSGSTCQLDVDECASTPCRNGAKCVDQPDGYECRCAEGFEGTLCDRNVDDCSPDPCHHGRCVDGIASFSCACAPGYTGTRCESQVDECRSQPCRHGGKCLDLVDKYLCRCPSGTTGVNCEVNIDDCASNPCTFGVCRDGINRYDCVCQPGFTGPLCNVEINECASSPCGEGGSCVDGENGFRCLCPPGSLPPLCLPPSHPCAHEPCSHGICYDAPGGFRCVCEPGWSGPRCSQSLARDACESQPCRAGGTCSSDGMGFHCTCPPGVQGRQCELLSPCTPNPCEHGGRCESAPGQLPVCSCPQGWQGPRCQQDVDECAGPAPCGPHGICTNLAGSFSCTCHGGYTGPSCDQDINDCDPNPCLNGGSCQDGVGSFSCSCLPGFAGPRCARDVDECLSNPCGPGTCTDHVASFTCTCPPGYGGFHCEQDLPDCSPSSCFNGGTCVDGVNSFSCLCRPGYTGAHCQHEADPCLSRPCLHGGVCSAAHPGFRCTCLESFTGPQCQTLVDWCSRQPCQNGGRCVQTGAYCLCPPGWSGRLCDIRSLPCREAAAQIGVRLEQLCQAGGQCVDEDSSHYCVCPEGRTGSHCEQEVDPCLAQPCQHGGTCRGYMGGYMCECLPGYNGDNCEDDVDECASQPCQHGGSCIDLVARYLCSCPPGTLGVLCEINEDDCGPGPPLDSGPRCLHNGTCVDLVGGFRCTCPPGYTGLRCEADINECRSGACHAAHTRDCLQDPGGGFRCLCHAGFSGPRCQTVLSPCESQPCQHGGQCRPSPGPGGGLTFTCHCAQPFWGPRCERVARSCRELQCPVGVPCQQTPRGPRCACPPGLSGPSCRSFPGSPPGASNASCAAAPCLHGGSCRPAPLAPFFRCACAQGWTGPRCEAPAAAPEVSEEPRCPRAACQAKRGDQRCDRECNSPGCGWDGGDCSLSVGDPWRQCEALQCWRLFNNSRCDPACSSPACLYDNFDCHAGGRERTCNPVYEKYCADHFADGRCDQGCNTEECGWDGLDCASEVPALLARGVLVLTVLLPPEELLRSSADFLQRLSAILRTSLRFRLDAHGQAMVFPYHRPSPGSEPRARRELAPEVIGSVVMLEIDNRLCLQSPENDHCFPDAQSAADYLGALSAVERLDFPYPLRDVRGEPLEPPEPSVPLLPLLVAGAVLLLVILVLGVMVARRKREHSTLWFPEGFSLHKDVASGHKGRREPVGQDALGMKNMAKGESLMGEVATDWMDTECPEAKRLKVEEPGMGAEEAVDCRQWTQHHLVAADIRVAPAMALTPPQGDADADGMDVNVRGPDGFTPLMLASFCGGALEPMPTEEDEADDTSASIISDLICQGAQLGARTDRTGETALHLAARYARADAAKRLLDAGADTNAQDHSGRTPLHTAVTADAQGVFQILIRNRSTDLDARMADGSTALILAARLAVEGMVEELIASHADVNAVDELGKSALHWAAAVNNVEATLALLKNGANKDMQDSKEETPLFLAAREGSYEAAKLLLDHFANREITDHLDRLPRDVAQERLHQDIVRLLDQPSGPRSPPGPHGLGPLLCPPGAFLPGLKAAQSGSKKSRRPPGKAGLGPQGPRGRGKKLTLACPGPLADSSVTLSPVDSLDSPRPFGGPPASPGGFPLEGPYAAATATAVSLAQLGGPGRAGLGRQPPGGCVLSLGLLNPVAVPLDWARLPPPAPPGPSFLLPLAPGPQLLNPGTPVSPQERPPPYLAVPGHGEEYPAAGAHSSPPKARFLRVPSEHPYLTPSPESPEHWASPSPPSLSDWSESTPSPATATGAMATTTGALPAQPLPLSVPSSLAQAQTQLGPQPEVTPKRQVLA

[20] = small-molecule microarray binders of probe aEGFR, primary screen, biochemical, biotinylated probe, 635/667 nm fluorescence (AID 1097); details: higher = more signal;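 further: probe is a biotinylated anti-EGFR antibody binding compounds printed on slides; score combines fluorescence near 667 nm and signal to noise of each spot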

## COCCOC(=O)N1C(=O)[C@@]2(c3cc(C#Cc4ccc(OC)cc4)ccc31)[C@H](c1ccc(O)cc1)N1[C@H](c3ccccc3)[C@H](c3ccccc3)OC(=O)[C@H]1[C@@H]2C(=O)N1CCCCCCC1
[1]
  composite z-score: 2.84
[2]
  composite z-score: 0.746
[3]
  composite z-score: 0.0177
[4]
  composite z-score: 0.178
[5]
  composite z-score: 0.679
[6]
  composite z-score: 0.326
[7]
  composite z-score: 0.341
[8]
  z-score: 1.39 (inactive)
[9]
  composite z-score: 2.46
[10]
  composite z-score: 2.1
[11]
  composite z-score: 0.632
[12]
  z-score: -0.158 (inactive)
[13]
  z-score: -0.239 (inactive)
[14]
  z-score: 1.47 (inactive)
[15]
  composite z-score: 1.46
[16]
  z-score: -0.0793 (inactive)
[17]
  composite z-score: 1.43
[18]
  composite z-score: 0.332
[19]
  composite z-score: 0.0324
[20]
  composite z-score: 0.642

## O=C1N(Cc2ccccc2)Cc2ccccc2[C@@H]2OC(c3ccc(OCCCO)cc3)=N[C@]12CCS(=O)(=O)c1ccccc1
[1]
  composite z-score: 0.184
[2]
  composite z-score: -0.0546
[3]
  composite z-score: 0.0247
[4]
  composite z-score: 0.379
[5]
  composite z-score: 1.28
[6]
  composite z-score: 1.48
[7]
  composite z-score: 1.32
[8]
  z-score: -3.35 (inactive)
[9]
  composite z-score: 0.297
[10]
  composite z-score: -0.171
[11]
  composite z-score: 1.57
[12]
  z-score: 1.01 (inactive)
[13]
  z-score: 1.41 (inactive)
[14]
  z-score: 14.9 (active)
[15]
  composite z-score: 2.96
[16]
  z-score: 0.0267 (inactive)
[17]
  composite z-score: 0.228
[18]
  composite z-score: 0.49
[19]
  composite z-score: 0.763
[20]
  composite z-score: 0.209

## COCC1=C2[C@@H](CCc3ccccc3)OB(O)C[C@@H]2[C@@H]2C(=O)C=CC(=O)[C@@H]2C1
[1]
  composite z-score: -0.265
[2]
  composite z-score: 0.42
[3]
  composite z-score: -0.051
[4]
  composite z-score: 0.328
[5]
  composite z-score: 0.386
[6]
  composite z-score: 0.404
[7]
  composite z-score: 0.952
[8]
  z-score: -0.632 (inactive)
[9]
  composite z-score: 0.182
[10]
  composite z-score: -0.0708
[11]
  composite z-score: 1.57
[12]
  z-score: 0.506 (inactive)
[13]
  z-score: -2.86 (inactive)
[14]
  z-score: -0.288 (inactive)
[15]
  composite z-score: 1.32
[16]
  z-score: -0.224 (inactive)
[17]
  composite z-score: -0.143
[18]
  composite z-score: 0.883
[19]
  composite z-score: 1.12
[20]
  composite z-score: -0.106

## [N-]=[N+]=NCc1ccccc1C[C@@]1(C(=O)N2CCCCC2)N=C(c2ccc(OCCCO)cc2)O[C@@H]1c1ccccc1
[1]
  composite z-score: 0.0156
[2]
  composite z-score: 0.317
[3]
  composite z-score: -0.0958
[4]
  composite z-score: 0.108
[5]
  composite z-score: 1.09
[6]
  composite z-score: 1.15
[7]
  composite z-score: 0.825
[8]
  z-score: -3.91 (inactive)
[9]
  composite z-score: 0.301
[10]
  composite z-score: -0.0457
[11]
  composite z-score: 0.424
[12]
  z-score: 0.591 (inactive)
[13]
  z-score: 1.08 (inactive)
[14]
  z-score: 32.6 (active)
[15]
  composite z-score: 2.2
[16]
  z-score: 0.685 (inactive)
[17]
  composite z-score: -0.0261
[18]
  composite z-score: -0.578
[19]
  composite z-score: -0.426
[20]
  composite z-score: 0.159

## CC[C@H]1C2=C3C(CC[C@H]4C(OCc5ccc(F)cc5C(F)(F)F)OC[C@](C)([C@@H]34)N(C(=O)OC(C)(C)C)C2)C(COC)C1COC (stereo not given in full)
[1]
  composite z-score: -0.117
[2]
  composite z-score: -0.281
[3]
  composite z-score: 0.0253
[4]
  composite z-score: 0.0921
[5]
  composite z-score: 0.84
[6]
  composite z-score: 0.336
[7]
  composite z-score: -0.0151
[8]
  z-score: 1.18 (inactive)
[9]
  composite z-score: 0.857
[10]
  composite z-score: -0.329
[11]
  composite z-score: -0.728
[12]
  z-score: 0.242 (inactive)
[13]
  z-score: 0.78 (inactive)
[14]
  z-score: 0.153 (inactive)
[15]
  composite z-score: 1.68
[16]
  z-score: -0.773 (inactive)
[17]
  composite z-score: 0.0392
[18]
  composite z-score: -0.207
[19]
  composite z-score: 0.949
[20]
  composite z-score: -0.113

## CN1C(=O)C2C=CC(C(O)c3ccc(F)cc3)N(Nc3ccccc3)C2C1=O (stereo not given)
[1]
  composite z-score: -0.12
[2]
  composite z-score: -0.286
[3]
  composite z-score: -0.0222
[4]
  composite z-score: 0.208
[5]
  composite z-score: 1.24
[6]
  composite z-score: 1.35
[7]
  composite z-score: 1.34
[8]
  z-score: -0.604 (inactive)
[9]
  composite z-score: 0.862
[10]
  composite z-score: -0.215
[11]
  composite z-score: 0.225
[12]
  z-score: 0.397 (inactive)
[13]
  z-score: 1.08 (inactive)
[14]
  z-score: 1.97 (inactive)
[15]
  composite z-score: 3.69
[16]
  z-score: -1.2 (inactive)
[17]
  composite z-score: 0.085
[18]
  composite z-score: 0.447
[19]
  composite z-score: 1.02
[20]
  composite z-score: 0.0034

## CCOC(=O)C[C@H]1[C@H](OC(=O)Cc2ccc3c(c2)OCO3)[C@@H](NC(=O)CC(C)C)c2cc(OCCCO)ccc2N1C(=O)Cc1ccc(OC)cc1
[1]
  composite z-score: -0.244
[2]
  composite z-score: 0.0682
[3]
  composite z-score: -0.114
[4]
  composite z-score: 0.103
[5]
  composite z-score: -0.0727
[6]
  composite z-score: -0.308
[7]
  composite z-score: 0.258
[8]
  z-score: -2.61 (inactive)
[9]
  composite z-score: -0.207
[10]
  composite z-score: -0.245
[11]
  composite z-score: 0.336
[12]
  z-score: -1.88 (inactive)
[13]
  z-score: -0.843 (inactive)
[14]
  z-score: -0.733 (inactive)
[15]
  composite z-score: 1.09
[16]
  z-score: 1.38 (inactive)
[17]
  composite z-score: -0.134
[18]
  composite z-score: -0.0273
[19]
  composite z-score: 0.0046
[20]
  composite z-score: -0.111

## COCCCNC(=O)[C@@]1(Cc2ccccc2N=[N+]=[N-])N=C(c2ccc(OCCCO)cc2)O[C@H]1c1ccccc1
[1]
  composite z-score: 0.6
[2]
  composite z-score: 2.55
[3]
  composite z-score: 0.153
[4]
  composite z-score: 0.904
[5]
  composite z-score: 0.629
[6]
  composite z-score: 1.38
[7]
  composite z-score: 1.17
[8]
  z-score: -1.98 (inactive)
[9]
  composite z-score: 0.404
[10]
  composite z-score: 0.212
[11]
  composite z-score: 1.55
[12]
  z-score: -0.22 (inactive)
[13]
  z-score: -1.17 (inactive)
[14]
  z-score: 0.388 (inactive)
[15]
  composite z-score: 3.1
[16]
  z-score: 0.478 (inactive)
[17]
  composite z-score: 0.0894
[18]
  composite z-score: 0.923
[19]
  composite z-score: 0.74
[20]
  composite z-score: -0.096

## CO[C@H]1O[C@H](CO)[C@@H](OC(=O)Nc2ccc3c(c2)OCO3)[C@H](OC(=O)c2cc3ccccc3[nH]2)[C@H]1OC(=O)c1cc2ccccc2[nH]1
[1]
  composite z-score: -0.0446
[2]
  composite z-score: -0.152
[3]
  composite z-score: -0.0047
[4]
  composite z-score: 0.236
[5]
  composite z-score: -0.904
[6]
  composite z-score: 0.386
[7]
  composite z-score: 0.514
[8]
  z-score: 1.13 (inactive)
[9]
  composite z-score: -0.598
[10]
  composite z-score: 0.0623
[11]
  composite z-score: 0.391
[12]
  z-score: -2.1 (inactive)
[13]
  z-score: -0.908 (inactive)
[14]
  z-score: 0.489 (inactive)
[15]
  composite z-score: -0.33
[16]
  z-score: 0.382 (inactive)
[17]
  composite z-score: 0.0204
[18]
  composite z-score: 0.111
[19]
  composite z-score: 0.123
[20]
  composite z-score: -0.0828

## C=CCC(OC(C)=O)[C@@H]1[C@@H](N(Cc2cc3ccccc3o2)C(=O)c2ccc(-c3ccccc3)cc2)c2cc(OCCCO)ccc2N1C(=O)c1ccc2ccccc2c1 (stereo not given in full)
[1]
  composite z-score: -0.0256
[2]
  composite z-score: -0.262
[3]
  composite z-score: 0.0405
[4]
  composite z-score: -0.0863
[5]
  composite z-score: 0.251
[6]
  composite z-score: 0.0445
[7]
  composite z-score: -0.341
[8]
  z-score: -3.52 (inactive)
[9]
  composite z-score: 0.679
[10]
  composite z-score: -0.214
[11]
  composite z-score: 0.0279
[12]
  z-score: 0.271 (inactive)
[13]
  z-score: 0.314 (inactive)
[14]
  z-score: 1.03 (inactive)
[15]
  composite z-score: 1.1
[16]
  z-score: -0.704 (inactive)
[17]
  composite z-score: -0.0485
[18]
  composite z-score: 0.228
[19]
  composite z-score: 0.391
[20]
  composite z-score: -0.0981
